Only some compounds are listed: those with a hit (about 19% of all), similar ones and a draw of the others.
HT1080 IDH1KD tx: HT-1080 IDH1 knockdown cell toxicity (counter line) | 360,000 compounds, 2% hits | HT-1080 IDH1 knockdown viability, ATP luminescence, 48 h | Potency, µM (titrated, usually from 46.1 µM), for the others: at the top dose activity, negative = toxicity, actives largely listed as cytotoxic;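 note: potency is the fitted concentration of half-maximal effect; 0% = DMSO wells and -100% = cell-free medium wells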
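HT-1080-IDH1KD cells (IDH1 knocked down), 750/well in RPMI with 5% FBS, treated with compound 48 h at 37 degrees C. Viability by CellTiter-Glo luminescence, normalised to DMSO and no-cell wells; concentration-response curves classed.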
IL-1B inflam inh: inflammasome signaling inhibition, IL-1 beta readout | 360,000 compounds, 4.7% hits | THP-1 LPS/ATP IL-1B secretion, AlphaLISA, 16 h; hits give low values | activity change, % at 57.5 µM | AID 743279; in the data active = activity change below about -50%; inconclusive = mostly about -30% to -49%
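THP-1 cells pretreated 1 hr with compounds (up to 57.5 uM final), then stimulated with LPS (250 ng/mL final) plus ATP (1.25 mM final); secreted IL-1B measured by AlphaLISA after 16 hr, decreased signal indicating inhibition.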
uPA generation: cell surface uPA generation inhibition. cell surface uPA generation assay, qHTS. Potency, µM (top dose mostly 38.3 µM), without a hit: at the highest dose activity change, negative = inhibition, actives largely listed as inhibitors. 330,000 compounds, 0.31% hits; active = well fitted inhibition curve with a large enough effect; inconclusive = small, poorly fitted or top-dose-only effect; inactive = no such curve, though single readings can be large or run the other way; tested in mouse RAW 264.7 cells; note: potency is the fitted concentration of half-maximal effect; nearly all actives have a fitted effect of over 55% in size
TDP1 cell noCPT: qHTS for Inhibitors of human tyrosyl-DNA phosphodiesterase 1 (TDP1): qHTS in cells in absence of CPT | DT40 Tdp1-/- hTDP1 cells, no CPT, ATP luminescence, 48 h | Potency, µM (doses to about 46.2 µM), for the others: top-dose activity change, negative = growth inhibition, most hits filed as inhibitors | 420,000 compounds, 15% hits | AID 686978, 2013; note: potency is the fitted concentration of half-maximal effect; nearly all actives have a fitted effect of over 55% in size
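Luminescent ATP content (CellTiter-Glo) served as the growth readout. Knockout chicken DT40 cells expressing human TDP1 were exposed to compounds without camptothecin for a minimum 48 hr at 37 °C.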
TDP1 cell CPT: DT40-hTDP1 cell growth loss with CPT; 420,000 compounds, 12% hits; Potency, µM (series often up to 46.2 µM), for inactives: top-dose activity change, negative = growth inhibition, most hits filed as inhibitors; AID 686979; chicken DT40 Tdp1-/-;hTDP1 cells + 20 nM CPT, ATP luminescence, 48 h; note: potency is the fitted concentration of half-maximal effect; nearly all actives have a fitted effect of over 55% in size
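Chicken DT40 Tdp1-/- cells complemented with human TDP1, 400 cells/well, exposed to compounds plus 20 nM camptothecin for at least 48 h at 37 C; viability read as ATP content by CellTiter-Glo luminescence.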
HT1080-NT tox: kills 2HG-producing HT-1080-NT fibrosarcoma cells. HT-1080-NT fibrosarcoma viability, CellTiter-Glo ATP luminescence, 48 h. Potency, µM (series often up to 46.1 µM), without a hit: top-dose activity, negative = less viability, usual class: cytotoxic. 360,000 compounds, 1.6% hits. AID 686970;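 note: NT is the 2HG producing partner of a matched IDH1 knockdown line; potency is the fitted concentration of half-maximal effect; 0% = DMSO-treated cells and -100% = media-only wells without cells; nearly all actives have a fitted effect of over 55% in size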
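Fibrosarcoma NT cells, 750 per well in 5% FBS RPMI, were exposed to compound for 48 hours. Viability: CellTiter-Glo luminescence.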
The depositor's hits bear a star; [ ] = another dose, or the depositor's remark. Unless noted, calls come from the whole dose curve; as a rule, active = well fitted curve in the direction sought with a large enough effect; inconclusive = small, poorly fitted or top-dose-only effect, or another doubt; inactive = no such curve, though single readings can be large; an effect the other way counts as inactive or inconclusive. Unless noted, % is set by controls: 0 for no effect and ±100 for the full control effect.

Screening Cc1cc(C)nc(SC2=CS(=O)(=O)c3ccccc32)n1 returned HT1080 IDH1KD tx inconclusive, IL-1B inflam inh -98*, uPA generation -7%, TDP1 cell noCPT 18µM*, TDP1 cell CPT inconclusive and HT1080-NT tox 23µM*.
For COc1ccc(S(=O)(=O)NCCc2csc3nc(-c4ccc(OC)c(OC)c4)nn23)cc1C the results were TDP1 cell noCPT 16µM* and TDP1 cell CPT inconclusive.
`Cc1cnc(C)c(-c2cc(F)cc3c2OC(CNC(=O)C2CCOC2)C3)n1` (centres undefined) gave TDP1 cell noCPT 2% and TDP1 cell CPT -1%[9.04 µM].
`O=C(Nc1ccccc1C(=O)O)c1cc(S(=O)(=O)N2CCCCC2)c(Cl)cc1Cl` gave HT1080 IDH1KD tx -1%, IL-1B inflam inh 27, uPA generation -1%, TDP1 cell noCPT 12µM*, TDP1 cell CPT 23µM* and HT1080-NT tox -3%.
Screening Cc1ccc([N+](=O)[O-])cc1S(=O)(=O)N1CCn2cccc2C1c1ccccc1 (centres undefined) returned TDP1 cell noCPT inconclusive and TDP1 cell CPT 21µM*.
`COCCn1c(-c2ccc(Cl)cc2)cnc1SCC(=O)NCCc1ccc(OC)c(OC)c1` gave HT1080 IDH1KD tx -16%, IL-1B inflam inh inconclusive, uPA generation 0%, TDP1 cell noCPT inconclusive, TDP1 cell CPT 21µM* and HT1080-NT tox 0%.
Screening CCOC(=O)c1cc(-c2ccc(C)cc2)n(CC(=O)Nc2cccc(C(C)=O)c2)c1C returned TDP1 cell noCPT inconclusive and TDP1 cell CPT -21%.
COc1ccc(Nc2cc(C)nc3ccc(C)cc23)cc1 was read as HT1080 IDH1KD tx -3%, IL-1B inflam inh -21, TDP1 cell noCPT 16µM*, TDP1 cell CPT inconclusive and HT1080-NT tox -20%.
Screening COc1ccc(Br)c(Cn2c(C)c(C(=O)NCCC#N)sc2=O)c1 returned HT1080 IDH1KD tx 7%, IL-1B inflam inh -8, TDP1 cell noCPT -24%, TDP1 cell CPT -26% and HT1080-NT tox 10%.
For O=[N+]([O-])c1ccc(Cl)c2c1C1C=CCC1C(c1ccccn1)N2 (centres undefined) the results were HT1080 IDH1KD tx 0%, IL-1B inflam inh 0, uPA generation -3%, TDP1 cell noCPT inconclusive, TDP1 cell CPT 18µM* and HT1080-NT tox 0%.
For COc1ccc(NC(=O)c2[nH]nc3c2CSc2ccccc2-3)c(OC)c1 the results were TDP1 cell noCPT -28% and TDP1 cell CPT -13%.
COc1ccc(S(=O)(=O)Nc2cccc(N(C)S(C)(=O)=O)c2)cc1Br was read as HT1080 IDH1KD tx -1%, IL-1B inflam inh -7, uPA generation inconclusive, TDP1 cell noCPT 21µM*, TDP1 cell CPT inconclusive and HT1080-NT tox 1%.
O=C(C1CCCN(S(=O)(=O)c2ccc(Br)cc2)C1)N1CCN(Cc2ccccc2)CC1 (centres undefined) was read as HT1080 IDH1KD tx -17%, IL-1B inflam inh -52*, uPA generation -6%, TDP1 cell noCPT inconclusive, TDP1 cell CPT 16µM* and HT1080-NT tox 6%.
Cc1ccc(Cl)cc1NC(=O)COC(=O)CSc1ccccc1 was read as HT1080 IDH1KD tx 3%, IL-1B inflam inh -4, uPA generation 4%, TDP1 cell noCPT -17%, TDP1 cell CPT 0% and HT1080-NT tox 0%.
`COc1ccc(S(=O)(=O)Nc2cccc(C(C)=O)c2)cc1Br` gave HT1080 IDH1KD tx 2%, IL-1B inflam inh -71*, uPA generation -4%, TDP1 cell noCPT inconclusive, TDP1 cell CPT -17% and HT1080-NT tox -6%.
CCc1ccccc1NC(=O)Cn1ccn(Cc2ccccc2)c(=O)c1=O was read as TDP1 cell noCPT -8% and TDP1 cell CPT 2%.
CCOc1ccc(N(C)C(=O)c2oc(=O)c3ccccc3c2-c2ccccc2)cc1 was read as TDP1 cell noCPT 15µM* and TDP1 cell CPT 18µM*.
For COc1ccc(CNCc2ccncc2)c(OC)c1 the results were HT1080 IDH1KD tx -14%, IL-1B inflam inh 24, uPA generation 0%, TDP1 cell noCPT -22%, TDP1 cell CPT 7% and HT1080-NT tox 0%.
COc1ccc(C)cc1-n1nnnc1SCc1nc(N)nc(N(C)C)n1 was read as HT1080 IDH1KD tx inconclusive, IL-1B inflam inh -12, TDP1 cell noCPT 6.5µM*, TDP1 cell CPT 4.6µM* and HT1080-NT tox inconclusive.
Screening OCCN1CCN(c2ncnc3c2ncn3[C@H]2CN(Cc3ccncc3)C[C@@H](CO)O2)CC1 returned HT1080 IDH1KD tx 0%, IL-1B inflam inh 0, TDP1 cell noCPT -12%, TDP1 cell CPT -2% and HT1080-NT tox 12%.
For O=C(CSc1nc2ccccc2c(=O)[nH]1)Nc1ccccc1C(F)(F)F the results were HT1080 IDH1KD tx -7%, IL-1B inflam inh -5, uPA generation -10%, TDP1 cell noCPT inconclusive, TDP1 cell CPT inconclusive and HT1080-NT tox -5%.
Screening CSCCC(NS(=O)(=O)c1ccc(C)c(C(=O)O)c1)C(=O)O (centres undefined) returned HT1080 IDH1KD tx 13%, IL-1B inflam inh 13, uPA generation -2%, TDP1 cell noCPT -18%, TDP1 cell CPT -12% and HT1080-NT tox 13%.
For CCOc1ccc(-c2cc3c(=O)n(Cc4nc(-c5ccc(OCC)c(OC)c5)oc4C)ccn3n2)cc1Cl the results were TDP1 cell noCPT -2% and TDP1 cell CPT -6%.
COc1ccc2nc3sc(C(=O)N4CCN(c5ccc(F)cc5)CC4)cc3cc2c1 was read as TDP1 cell noCPT -26% and TDP1 cell CPT 15%.
For COc1ccc(CN2CCN(Cc3ccc(C(F)(F)F)cc3)CC2)c(OC)c1 the results were HT1080 IDH1KD tx -14%, IL-1B inflam inh -24, uPA generation 8%, TDP1 cell noCPT 15µM*, TDP1 cell CPT 21µM* and HT1080-NT tox -13%.
